Consider 26 compounds from PubChem BioAssay AID1347417 (National Center for Advancing Translational Sciences (NCATS), 2020).

Screen size: about 120,000 compounds; about 5,300 (4.4%) were called active. Entries that show only a call come without a potency. About 22% were inconclusive and are not listed. The call rests on the fitted dose curve; in most records, active means well fitted inhibition curve with a large enough effect; inconclusive means small, poorly fitted or top-dose-only effect; inactive means no such curve, though single readings can be large or run the other way. For the sample, actives were picked, then their nearest neighbours and some compounds at random.
Potency means the concentration at half of the fitted maximal effect.

This test in a line: qHTS Primary assay for Inhibitors of Plasmodium falciparum Dd2 growth in vitro. Further: nearly all actives have a fitted effect of over 65% in size. As to conditions: P. falciparum Dd2 growth, SYBR Green, 72 h; series mostly up to 28.9 µM. Put shortly: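 Readout: SYBR Green fluorescence, 485 nm excitation, 535 nm emission, after ~16 h lysis at 37C. Before that, Dd2-infected red cells (2.5% hematocrit) grew 72 h with compound, 29 uM top final concentration.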
(qHTS replaces the single test concentration by a dilution series.)
Consider `CC(C)CN1C(=O)c2ccccc2C(C(=O)NCc2ccccn2)C12CCCC2` (stereo unspecified), for which the Potency entry is “inactive”.

`CCC1Oc2ccc(NC(=O)c3cccs3)cc2CN(Cc2ccc(F)cc2)C1=O` (stereo unspecified): the Potency entry is “inactive”.

In the case of `Cc1ccc(CN2CCC(C3CCN(C)CC3)C2)o1` (stereo unspecified), the Potency result is “inactive”.

With `O=C1CC(c2ccccc2)N(Cc2ccncc2)CCCN(Cc2cccnc2)CCN1` (stereo unspecified), the Potency was 4.47 µM (active).

Consider `COC[C@@H]1CN(C(=O)Cc2ccc(OC)cc2)C[C@H]1C(N)=O`, for which the Potency entry is “inactive”.

As to `CC(C)(C)OC(=O)N1CCC(c2c(C(=O)N3CCN(c4cccc(Cl)c4)CC3)cnn2-c2cccc(Cl)c2)CC1`, the Potency was 7.08 µM (active).

For `Cc1cc(C)cc(NC(=O)Cn2nc3n(c2=O)CCCC3)c1`, the Potency entry is “inactive”.

In the case of `COc1ccc2cc(C(=O)N3C[C@@H](Oc4ccccc4)C[C@H]3C(=O)N3CCOCC3)[nH]c2c1`, the Potency result is “inactive”.

In the case of `COCCN1C(=O)c2ccccc2C(C(=O)NC2CCCCCC2)C12CCCCC2` (stereo unspecified), the Potency entry is “inactive”.

`CCCn1c2ccccc2c2cnn(CC(=O)NCC3CCN(Cc4ccc(C)cc4)CC3)c(=O)c21`: the Potency result is “inactive”.

For the compound `O=C(NC1CCCCC1)N1C[C@@H]2C[C@H](C1)c1c(NS(=O)(=O)c3ccccc3)ccc(=O)n1C2`, the Potency entry is “inactive”.

With `Cc1ccc(NC(=O)CC2=C3CCCCC3NC2=O)cc1` (stereo unspecified), the Potency result was “inactive”.

On to `CC(C)NC(=O)Cc1ccc(N(Cc2cccc(F)c2)C(=O)c2ccco2)cc1`, for which the Potency entry is “inactive”.

As for `CNC(=O)CCC[C@H]1NC[C@@H]2CCCN3CCC[C@H]1[C@H]23`, the Potency entry was “inactive”.

Turning to `O=C(Nc1ccc2nc(SCCOc3ccccc3)sc2c1)c1ccco1`, the Potency is 4.47 µM (active).

As to `CC(NC(=O)c1coc(COc2ccc3c(c2)OCO3)n1)c1ccc2[nH]ccc2c1` (stereo unspecified), the Potency entry was “inactive”.

As for `Clc1ccccc1C1(c2ccnc(NCCn3cccn3)n2)CCNCC1`, the Potency result was “inactive”.

Regarding `CCCCCC(=O)Nc1nc2c(s1)C[C@@H]1[C@](C)(CO)[C@H](O)CC[C@@]1(C)[C@@H]2CC(=O)N1CCC(C(N)=O)CC1`, the Potency entry is “inactive”.

With `Cc1ccccc1CN1CCC(N2CCCC(C(=O)NC3CC3)C2)CC1` (stereo unspecified), the Potency entry is “inactive”.

`CC(C)CC(=O)NCC(c1ccc2c(c1)OCO2)N1CCN(c2ccc(F)cc2)CC1` (stereo unspecified): the Potency was 10 µM (active).

With `COc1ccc(S(=O)(=O)N[C@H]2C[C@H]3C(=O)NC[C@@H](CCC(=O)N4CCc5ccccc54)N3C2)cc1`, the Potency result is “inactive”.

Consider `COCCNC(=O)CC[C@]12CC[C@](C)(O)C[C@H]1C(C)(C)C[C@@H]2NC(=O)c1ccc(C(F)(F)F)cc1`, for which the Potency result is “inactive”.

Take `CCOc1cccc(CN2CCC3(CC2)CN(C)CC3COC)c1` (stereo unspecified): the Potency was 4.47 µM (active).

Take `CCOc1ccc(-n2nc3ccc(NC(=O)c4ccc(OC)c(Cl)c4)cc3n2)cc1`: the Potency entry is “inactive”.

Turning to `Cc1cccc(-n2ncc(C(=O)N3CCc4ccccc4C3)c2C2CCN(C(=O)OC(C)(C)C)CC2)c1`, the Potency result was “inactive”.

For `O=C(c1ccccc1-n1cccn1)N1CCc2c(nc[nH]c2=O)C1`, the Potency entry was “inactive”.
